The text below walks through data of PubChem BioAssay (NCATS).

Inconclusive results are not listed. Activity calls are given as the source filed them. Calls come from the whole dose curve; as a rule, active = well fitted inhibition curve with a large enough effect; inconclusive = small, poorly fitted or top-dose-only effect; inactive = no such curve, though single readings can be large or run the other way.
Potency is the fitted concentration of half-maximal effect.

The assay is described as follows: qHTS to identify inhibitors of the type 1 interferon - major histocompatibility complex class I in skeletal muscle: primary screen against the NCATS Mechanism Interrogation Plate v5.0 (MIPE) Libary (AID 1347411).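 For activity change, negative = inhibition: plate controls were vehicle for no effect and reference inhibitor for full effect.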 Note: nearly all actives have a fitted effect of over 65% in size. The following applies: iHSKM cells + IFN-b, HiBiT-tagged MHC-I luminescence, 24 h; series mostly up to 45.8 µM; activity change, negative = inhibition: at the top concentration. An outline of the steps:
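HLA-B HiBit myoblasts, dexamethasone-free medium + 4 ng/ml IFN-b, 24 h compound, 11-pt 1:3 from 46 uM final. Readout: Nano-Glo HiBiT lytic luminescence after 10 min lysis, RT.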
For orientation: qHTS replaces the single test concentration by a dilution series.
As to `S=C(NCc1ccc2c(c1)OCO2)N1CCN(c2ncnc3c2oc2ccccc23)CC1`, the “activity change, negative = inhibition” value was -12.5% (inactive).

In the case of `OC[C@H](Cc1ccccc1)Nc1nc(Oc2ccc3c(c2)CCC3)nc2c1ncn2Cc1ccc(-c2ccccc2)cc1`, the “activity change, negative = inhibition” value is 11.9% (inactive).

In the case of `c1ccc(-c2nn3c(c2-c2ccnc4cc(OCCN5CCOCC5)ccc24)CCC3)nc1`, the “activity change, negative = inhibition” value was -2.51% (inactive).

Turning to `CCN(c1ccccc1)c1cc(NC)[n+](C)c(C)n1`, the “activity change, negative = inhibition” value was -11.6% (inactive).

Regarding `Cc1n[nH]c(C)c1Cc1sc2c(c1C(=O)N1C[C@H](O)CO1)c(=O)n(C)c(=O)n2CC(C)C`, the “activity change, negative = inhibition” value is 1.35% (inactive).

On to `CN(C)c1ccc(C2Nc3ccc4ccccc4c3C3=C2C(=O)CC(C)(C)C3)cc1Br` (stereo unspecified), for which the “activity change, negative = inhibition” value was 6.38% (inactive).

On to `O=C(Nc1ccc(F)c(C(F)(F)F)c1)Nc1nnc(-c2ccncc2)s1`, for which the “activity change, negative = inhibition” value was 1.89% (inactive).

`NC(=O)C1CCCc2c1[nH]c1ccc(Cl)cc21` (stereo unspecified): the “activity change, negative = inhibition” value was -13.5% (inactive).

Regarding `Nc1nc2[nH]cc(CCc3ccc(C(=O)N[C@@H](CCC(=O)O)C(=O)O)cc3)c2c(=O)[nH]1`, the “activity change, negative = inhibition” value was -0.545% (inactive).

Turning to `Cc1cnc(Nc2ccc(OCCN3CCCC3)cc2)nc1Nc1cccc(S(=O)(=O)NC(C)(C)C)c1`, the Potency was 5.23 µM (active).

With `CC[C@H](Nc1ncnc2nc[nH]c12)c1nc2cccc(F)c2c(=O)n1-c1ccccc1`, the “activity change, negative = inhibition” value is -20.2% (inactive).

For the compound `Cc1cc(SCc2sc(-c3ccc(C(F)(F)F)cc3)nc2C)ccc1OCC(=O)O`, the “activity change, negative = inhibition” value is -7.43% (inactive).

With `CN(C)c1ccc(Nc2nc(N)n(C(=O)c3c(F)cccc3F)n2)cc1`, the Potency is 16.5 µM (active).

On to `CC1(C)CNc2cc(NC(=O)c3cccnc3NCc3ccncc3)ccc21`, for which the “activity change, negative = inhibition” value was -17% (inactive).

Consider `NC(=O)c1ccc(-c2nc(-c3ccc4c(c3)OCCO4)c(-c3ccccn3)[nH]2)cc1`, for which the “activity change, negative = inhibition” value was -36.8% (inactive).

With `Cc1cc([C@@H](C)Nc2ccccc2C(=O)O)c2nc(N3CCOCC3)cc(=O)n2c1`, the “activity change, negative = inhibition” value was -18.2% (inactive).

As for `O=C(C1CC1)N1CC[C@@H](Cn2c(-c3ccc(-c4ccc5occc5c4)cc3)nc3cnccc32)C1`, the “activity change, negative = inhibition” value was -24.8% (inactive).

For `Cc1ccnc(NS(=O)(=O)c2ccc(NC(=O)Nc3ccc(S(=O)(=O)Nc4nccc(C)n4)cc3)cc2)n1`, the “activity change, negative = inhibition” value is -2.17% (inactive).

As for `N#Cc1ccc(C(c2ccc(C#N)cc2)n2cncn2)cc1`, the “activity change, negative = inhibition” value is -11.9% (inactive).

For `CS(=O)(=O)c1ccc(C(=O)Nc2ccc(Cl)c(-c3ccccn3)c2)c(Cl)c1`, the “activity change, negative = inhibition” value was -1.8% (inactive).

On to `Cc1cc2c(F)c(Oc3ncnn4cc(OC[C@@H](C)O)c(C)c34)ccc2[nH]1`, for which the “activity change, negative = inhibition” value was -23.4% (inactive).

For the compound `OCCn1cc(-c2cnc3nnn(Cc4ccc5ncccc5c4)c3n2)cn1`, the “activity change, negative = inhibition” value was -10.2% (inactive).

`CC(C)(N)C(=O)N[C@H](COCc1ccccc1)C(=O)N1CCC2(CC1)CN(S(C)(=O)=O)c1ccccc12`: the “activity change, negative = inhibition” value was 31.4% (inactive).

Regarding `O=c1[nH]c(-c2ccc(C(F)(F)F)cc2)nc2c1CSCC2`, the “activity change, negative = inhibition” value was -17.3% (inactive).

Consider `C[C@@H]1CN(Cc2ccc(F)cc2)[C@@H](C)CN1C(=O)c1cc2c(C(=O)C(=O)N(C)C)cn(C)c2cc1Cl`, for which the “activity change, negative = inhibition” value is -2.92% (inactive).

For the compound `CCN(CC)CCCC(C)Nc1nc(C)cc(Nc2ccc3nc(C)cc(N)c3c2)n1` (stereo unspecified), the “activity change, negative = inhibition” value is -2.22% (inactive).

For the compound `Cc1cc(Nc2nc(N[C@@H](C)c3ncc(F)cn3)ncc2Cl)n[nH]1`, the Potency was 1.04 µM (active).

For the compound `CS(=O)(=O)Oc1ccc2c(NC(N)=O)c(C(=O)c3ccc(Cl)cc3Cl)oc2c1`, the “activity change, negative = inhibition” value is -28.3% (inactive).

As for `O=C(O)[C@@H](c1ccc(OCc2ccc3ccccc3n2)cc1)C1CCCC1`, the “activity change, negative = inhibition” value was 31% (inactive).

For the compound `N#CC[C@H](C1CCCC1)n1cc(-c2ncnc3[nH]ccc23)cn1`, the “activity change, negative = inhibition” value is -70.1% (inactive).

For `CC(C)(C)OC(=O)CN(Cc1ccc(Cl)cc1)Cc1ccc([N+](=O)[O-])s1`, the “activity change, negative = inhibition” value is -14.8% (inactive).

Consider `NC(=O)c1ccc(I)c([N+](=O)[O-])c1`, for which the “activity change, negative = inhibition” value is -16.8% (inactive).

Consider `CNC(=O)c1ccc(N2C(=S)N(c3ccc(C#N)c(C(F)(F)F)c3)C(=O)C2(C)C)cc1F`, for which the “activity change, negative = inhibition” value is 4.83% (inactive).

For the compound `CCCn1c(=O)c2[nH]c(C34CC5CC3C[C@@H](C5)C4)nc2n(CCC)c1=O`, the “activity change, negative = inhibition” value was 6.42% (inactive).

`Cc1cccc(-c2nn(C(=S)Nc3ccccc3)cc2-c2ccnc3ccccc23)n1`: the “activity change, negative = inhibition” value is -9.72% (inactive).

`COc1c(Cl)cc2c([nH]c3cnccc32)c1NC(=O)c1cccnc1C`: the Potency was 26.2 µM (active).
